Consider eight compounds from PubChem BioAssay (EPA / NIEHS).

The source made the active and inactive calls. The calls were made as follows: active = hit-call score of the fitted dose curve at least 0.9, where 1 is the maximum; inactive = score below 0.9.

Assay [1] can be described thus: ATG_E_Box_CIS: Attagene CIS-FACTORIAL HepG2 Assay for human Enhancer Box (E-box) (AID 2282936). Conditions: HepG2 E-box cis-reporter transcription, actives raise or lower the signal. Put shortly: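 Endogenous transcription factor activity was sensed in human HepG2 liver cells through transfected cis-promoter reporter units. After 24 h of dosing, total RNA was reverse-transcribed and reporter cDNA resolved by capillary electrophoresis.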

Assay [2] is described as follows: ATG_M_61_CIS: Attagene CIS-FACTORIAL HepG2 Assay for M61 Transcription Factor (Internal Marker) (AID 2282937). The following applies: HepG2 Attagene CIS-FACTORIAL M61 internal marker reporter; actives raise or lower the signal. Put shortly:
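Multiplexed reporter mRNA assay, HepG2 human hepatoma cells, 24 h treatment. Signal: FAM-labelled, HpaI-digested RT-PCR fragments by CE. Fit: bidirectional, baseline DMSO.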

Assay [3] can be described thus: ATG_EGR_CIS: Attagene CIS-FACTORIAL HepG2 Assay for human Early Growth Response 1 (EGR1) (AID 2282938). The following applies: HepG2 Attagene CIS-FACTORIAL EGR reporter mRNA; actives raise or lower the signal. Put shortly:
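Multiplexed cis-reporter system in human hepatoma HepG2 cells, transiently transfected. Cells are dosed for 24 h; reporter transcripts are amplified, fluorescently tagged and sized by capillary electrophoresis, with DMSO as negative control.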

Assay [4] in a line: ATG_M_19_CIS: Attagene CIS-FACTORIAL HepG2 Assay for M19 Transcription Factor (Internal Marker) (AID 2282939). Conditions: HepG2 Attagene CIS-FACTORIAL M19 internal marker reporter; actives raise or lower the signal. Put shortly: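 Transfect HepG2 with MRTU reporter library → dose chemical, 24 h → isolate total RNA, reverse-transcribe with oligo(dT) → PCR, 6-FAM label, HpaI cut (2 h, 37 C) → capillary electrophoresis. Bidirectional fit vs DMSO.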

Assay [5] can be described thus: ATG_ERE_CIS: Attagene CIS-FACTORIAL HepG2 Assay for Estrogen Response Element (ERE) (AID 2282940). Conditions: HepG2 ERE cis-reporter, Attagene RNA transcript; actives raise or lower the signal. Put shortly: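 Transient MRTU transfection of human HepG2; cis-element promoters; 24 h dosing; total RNA → RT (oligo dT) → PCR → 6-FAM primer extension → HpaI digest → CE fluorescence. Bidirectional fit, DMSO baseline.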

Assay [6] is described as follows: ATG_Ets_CIS: Attagene CIS-FACTORIAL HepG2 Assay for human Erythroblast Transformation Specific (ETS) (AID 2282941). The following applies: HepG2 ETS cis-reporter transcription, actives raise or lower the signal. Put shortly: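 Multiplexed reporter transcript profiling: HepG2, 24 h treatment, total RNA to cDNA, PCR, 6-FAM labelling, HpaI cut, capillary electrophoresis. Gain- or loss-of-signal fitted against DMSO.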

In assay [7] the target is Hepatocyte nuclear factor 3-beta (Homo sapiens) (UniProt Q9Y261). The assay is described as follows: ATG_FoxA2_CIS: Attagene CIS-FACTORIAL HepG2 Assay for human Forkhead box A2 (FOXA2) (AID 2282942). The following applies: HepG2 cis-reporter transcription factor activity, 24 h; actives raise or lower the signal. Put shortly: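 Multiplexed cis-element reporter assay in transiently transfected HepG2. Twenty-four hours post-dosing, RNA was reverse-transcribed, amplified, FAM-labelled, HpaI-digested and separated by CE. Activity gain or loss relative to DMSO.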
Sequence of Hepatocyte nuclear factor 3-beta (Homo sapiens) (Q9Y261 whole entry, looked up): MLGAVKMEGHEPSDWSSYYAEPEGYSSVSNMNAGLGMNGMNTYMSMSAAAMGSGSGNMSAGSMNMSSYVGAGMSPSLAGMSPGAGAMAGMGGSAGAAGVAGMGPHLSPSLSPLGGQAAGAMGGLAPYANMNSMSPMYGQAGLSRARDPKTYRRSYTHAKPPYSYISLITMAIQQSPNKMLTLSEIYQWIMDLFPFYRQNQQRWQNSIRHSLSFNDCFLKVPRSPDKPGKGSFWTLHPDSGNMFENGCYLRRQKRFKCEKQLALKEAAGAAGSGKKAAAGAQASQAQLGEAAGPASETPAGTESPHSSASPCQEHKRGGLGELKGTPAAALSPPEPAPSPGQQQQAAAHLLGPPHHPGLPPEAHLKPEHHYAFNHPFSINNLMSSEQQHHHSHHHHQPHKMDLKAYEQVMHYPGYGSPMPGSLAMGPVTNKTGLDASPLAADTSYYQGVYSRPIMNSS

A short description of assay [8]: ATG_FoxO_CIS: Attagene CIS-FACTORIAL HepG2 Assay for human Forkhead box O (FoxO) (AID 2282943). Conditions: HepG2 Attagene cis-reporter, FoxO element, mRNA; actives raise or lower the signal. Put shortly:
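24 h chemical exposure, HepG2 with transient cis-MRTU transfection. RNA extraction, oligo(dT) RT, reporter-specific PCR, primer-extension labelling, HpaI digestion, CE fragment analysis; bidirectional fit, DMSO baseline.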

Assay [9] can be described thus: ATG_GATA_CIS: Attagene CIS-FACTORIAL HepG2 Assay for human GATA Binding Protein (AID 2282944). Conditions: HepG2 GATA cis-element reporter, Attagene multiplex mRNA; actives raise or lower the signal. Put shortly: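 Transient MRTU transfection, HepG2, 24 h compound exposure. Total RNA → oligo(dT) RT → PCR → 6-FAM primer extension → HpaI cut → CE. Bidirectional fit vs DMSO.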

Assay [10] in a line: ATG_GLI_CIS: Attagene CIS-FACTORIAL HepG2 Assay for human Zinc Finger Protein GLI1 (AID 2282945). The following applies: HepG2, Attagene cis-factorial reporter mRNA, GLI element; actives raise or lower the signal. Put shortly:
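HepG2 cells transiently transfected with cis-promoter multiplexed reporter units report endogenous transcription factor activity. After 24 h chemical exposure, reporter mRNA was quantified by RT-PCR, 6-FAM labelling, HpaI digestion and capillary electrophoresis, with bidirectional fitting against DMSO.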

Assay [11] is described as follows: ATG_GRE_CIS: Attagene CIS-FACTORIAL HepG2 Assay for human Glucocorticoid Response Elements (GRE) (AID 2282947). Conditions: HepG2 GRE cis-reporter, Attagene multiplex mRNA; actives raise or lower the signal. Put shortly:
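Cells (HepG2) bearing transfected cis-promoter reporter transcription units were treated with chemical for 24 hours. Reporter mRNA was measured via RT-PCR with capillary electrophoresis, and activity was fitted in both directions relative to DMSO.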

Assay [12] is described as follows: ATG_ISRE_CIS: Attagene CIS-FACTORIAL HepG2 Assay for human Interferon Regulatory Factor 1 (IRF1) binding to an Interferon-Stimulated Response Element (ISRE) (AID 2282948). The following applies: HepG2 ISRE cis-reporter (Attagene), mRNA transcription readout; actives raise or lower the signal. Put shortly: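 Signal reflects induction or loss of ISRE-linked reporter mRNA in transiently transfected HepG2 cells after a 24 h treatment, detected by fluorescent RT-PCR fragments on capillary electrophoresis and normalised to DMSO.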

The nature of assay [13]: ATG_M_32_CIS: Attagene CIS-FACTORIAL HepG2 Assay for M32 Transcription Factor (Internal Marker) (AID 2282949).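 Also: background control marker of the multiplexed CIS panel rather than a real target.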 Conditions: HepG2 Attagene cis-factorial M32 reporter, mRNA; actives raise or lower the signal. Put shortly:
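HepG2 human liver cells transiently transfected with cis-promoter-driven multiple reporter transcription units, dosed 24 h. Reporter mRNA quantified by RT-PCR, FAM-labelled primer extension, HpaI digest and capillary electrophoresis; bidirectional fit versus DMSO baseline.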

Assay [14] is described as follows: ATG_M_06_CIS: Attagene CIS-FACTORIAL HepG2 Assay for M06 Transcription Factor (Internal Marker) (AID 2282950). Conditions: HepG2 Attagene CIS-FACTORIAL M06 internal marker reporter; actives raise or lower the signal. Put shortly:
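Read-out is fluorescence of labelled reporter cDNA fragments resolved by capillary electrophoresis after RT-PCR. Cells: HepG2 carrying transfected cis-promoter reporter units, treated 24 h. Gain or loss of signal fitted relative to DMSO.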

In assay [15] the target is Hypoxia-inducible factor 1-alpha (Homo sapiens) (UniProt Q16665). The assay is described as follows: ATG_HIF1a_CIS: Attagene CIS-FACTORIAL HepG2 Assay for human Hypoxia Inducible Factor 1 (HIF1A) (AID 2282951). Conditions: HepG2 Attagene cis-factorial HIF1a reporter transcription; actives raise or lower the signal. Put shortly: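 Cis-element reporter constructs were transiently transfected into HepG2 cells, which were treated for 24 h; reporter RNA was reverse-transcribed, amplified, labelled and resolved by capillary electrophoresis.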
Sequence of Hypoxia-inducible factor 1-alpha (Homo sapiens) (Q16665 whole entry, looked up): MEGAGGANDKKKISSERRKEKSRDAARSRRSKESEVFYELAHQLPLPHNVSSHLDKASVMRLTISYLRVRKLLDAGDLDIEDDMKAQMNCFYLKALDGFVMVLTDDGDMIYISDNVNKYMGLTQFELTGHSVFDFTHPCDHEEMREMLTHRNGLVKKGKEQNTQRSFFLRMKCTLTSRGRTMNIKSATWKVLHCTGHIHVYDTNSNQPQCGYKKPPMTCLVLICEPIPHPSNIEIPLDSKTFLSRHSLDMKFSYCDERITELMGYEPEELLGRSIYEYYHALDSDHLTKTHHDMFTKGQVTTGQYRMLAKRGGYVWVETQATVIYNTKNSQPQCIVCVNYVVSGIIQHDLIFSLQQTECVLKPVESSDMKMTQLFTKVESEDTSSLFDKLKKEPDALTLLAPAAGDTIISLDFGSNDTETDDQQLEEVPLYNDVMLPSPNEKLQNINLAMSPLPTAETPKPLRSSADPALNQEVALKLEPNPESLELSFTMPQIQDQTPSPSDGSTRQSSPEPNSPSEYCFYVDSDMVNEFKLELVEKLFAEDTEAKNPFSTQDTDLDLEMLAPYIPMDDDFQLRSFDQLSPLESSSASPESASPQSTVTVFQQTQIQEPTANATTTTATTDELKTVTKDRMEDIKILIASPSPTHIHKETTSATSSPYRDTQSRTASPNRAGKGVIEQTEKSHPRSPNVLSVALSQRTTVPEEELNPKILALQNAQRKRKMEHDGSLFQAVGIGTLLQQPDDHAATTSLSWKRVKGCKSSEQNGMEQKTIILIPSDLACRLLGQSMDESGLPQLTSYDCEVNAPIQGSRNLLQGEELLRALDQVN

Assay [16] addresses Hepatocyte nuclear factor 6 (Homo sapiens) (UniProt Q9UBC0). The assay is described as follows: ATG_HNF6_CIS: Attagene CIS-FACTORIAL HepG2 Assay for human Hepatocyte Nuclear Factor 6 (HNF6) (AID 2282952). Conditions: HepG2 Attagene cis-factorial HNF6 reporter transcription; actives raise or lower the signal. Put shortly: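 First, HepG2 cells were transfected with the multiplexed cis reporter library and dosed with chemical for 24 h. Next, RNA was reverse-transcribed, PCR-amplified and fluorescently labelled. Finally, HpaI-digested fragments were read by capillary electrophoresis.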

The target in assay [17] is Heat shock factor protein 1 (Homo sapiens) (UniProt Q00613). The assay is described as follows: ATG_HSE_CIS: Attagene CIS-FACTORIAL HepG2 Assay for human Heat Shock Transcription Factor 1 (HSE) (AID 2282953). Conditions: HepG2 HSE cis-reporter, Attagene RNA transcription; actives raise or lower the signal. Put shortly:
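HepG2, transient MRTU transfection, cis-promoter reporters (endogenous TF activity). 24 h compound. RNA → oligo(dT) RT → PCR → 6-FAM primer extension → HpaI cut → CE. Bidirectional fit vs DMSO.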

Assay [18] can be described thus: ATG_MRE_CIS: Attagene CIS-FACTORIAL HepG2 Assay for human Metal Responsive Element (MRE) (AID 2282954). Conditions: HepG2 MRE cis-reporter transcription, Attagene multiplex; actives raise or lower the signal. Put shortly: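 Cells were transfected with cis-promoter reporter transcription units, then dosed for 24 h. RNA was reverse-transcribed, amplified, fluorescently labelled and resolved by capillary electrophoresis, and activity was fitted in both directions relative to DMSO.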

Assay [19] in a line: ATG_PBREM_CIS: Attagene CIS-FACTORIAL HepG2 Assay for human Phenobarbital-responsive Enhancer Module (PBREM) (AID 2282955). Conditions: HepG2 PBREM cis-reporter, Attagene multiplexed transcription; actives raise or lower the signal. Put shortly:
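Multiplexed cis-reporter readout in human hepatoma HepG2 cells; PBREM-regulated transcript quantified after 24 h exposure by fluorescent RT-PCR fragment analysis. Signal changes up or down fitted relative to DMSO.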

Sequence of Heat shock factor protein 1 (Homo sapiens) (Q00613 whole entry, looked up): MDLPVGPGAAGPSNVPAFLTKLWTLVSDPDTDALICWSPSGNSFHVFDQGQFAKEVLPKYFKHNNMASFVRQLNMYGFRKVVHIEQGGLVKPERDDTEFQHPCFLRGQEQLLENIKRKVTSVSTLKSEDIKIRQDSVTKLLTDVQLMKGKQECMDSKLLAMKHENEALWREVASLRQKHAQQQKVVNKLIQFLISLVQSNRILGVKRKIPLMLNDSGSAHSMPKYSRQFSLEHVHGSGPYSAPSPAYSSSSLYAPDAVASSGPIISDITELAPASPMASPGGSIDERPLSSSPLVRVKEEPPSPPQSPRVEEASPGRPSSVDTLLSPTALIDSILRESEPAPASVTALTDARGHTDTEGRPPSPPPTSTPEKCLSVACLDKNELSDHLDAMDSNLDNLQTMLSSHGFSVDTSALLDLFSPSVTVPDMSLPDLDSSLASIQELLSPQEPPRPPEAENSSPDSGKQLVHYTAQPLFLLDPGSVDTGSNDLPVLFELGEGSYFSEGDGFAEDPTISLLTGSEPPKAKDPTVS
Sequence of Hepatocyte nuclear factor 6 (Homo sapiens) (Q9UBC0 whole entry, looked up, the tested form may be a part): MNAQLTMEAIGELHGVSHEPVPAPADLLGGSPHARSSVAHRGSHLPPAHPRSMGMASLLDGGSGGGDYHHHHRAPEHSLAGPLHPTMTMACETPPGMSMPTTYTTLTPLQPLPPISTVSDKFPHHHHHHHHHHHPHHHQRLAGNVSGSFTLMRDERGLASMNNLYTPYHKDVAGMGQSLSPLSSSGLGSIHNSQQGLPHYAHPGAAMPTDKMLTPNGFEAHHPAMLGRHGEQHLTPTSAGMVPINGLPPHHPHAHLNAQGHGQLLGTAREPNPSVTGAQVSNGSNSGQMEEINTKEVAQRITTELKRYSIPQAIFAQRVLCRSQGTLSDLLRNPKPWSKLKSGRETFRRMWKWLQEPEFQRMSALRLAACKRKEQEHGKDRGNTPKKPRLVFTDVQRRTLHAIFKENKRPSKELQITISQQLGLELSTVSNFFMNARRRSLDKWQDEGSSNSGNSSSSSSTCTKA

In general, AC50 refers to the concentration giving half of the maximal activity seen. `CC1=NC(C)OC1C` (stereo unspecified): the outcome in [1], in assay [2], in assay [3], in assay [4], in assay [5] and in [6] was inactive. In addition, the result in [7], in assay [8], in assay [9], in assay [10], in assay [11] and in assay [13] was inactive. For the same compound, the compound was called inactive in assay [14], in assay [15], in assay [16], in assay [18] and in [19]. Moreover, the figures for the AC50 in assay [12] and in assay [17] were 100 µM (active) and 160 µM (active), respectively.

As to `CN(C)c1ccc(C(=N)c2ccc(N(C)C)cc2)cc1`, the AC50 in assay [1] is 56.6 µM (active); in assay [3], 1.36 µM (active); in [7], 0.721 µM (active); in [12], 23 µM (active); in assay [15] it was 0.816 µM (active); in assay [17], 29.4 µM (active). In addition, the results for the AC50 in assay [18] and in [19] were 6.69 µM (active) and 7.5 µM (active), respectively. Moreover, the compound was called inactive in [2], in [4], in assay [5], in assay [6], in [8] and in assay [9]. The compound was called inactive in assay [10], in assay [11], in assay [13], in assay [14] and in assay [16].

For the compound `NC(=O)OCC(COC(N)=O)c1ccccc1`, the result in [1], in assay [2], in assay [3], in assay [4], in assay [5] and in [6] was inactive. The result in [7], in assay [8], in [9], in assay [10], in [11] and in [12] was inactive. Further, the compound was classed as inactive in assay [13], in [14], in assay [16], in assay [17], in assay [18] and in assay [19].

`O=C(O)CCCC[C@@H]1SC[C@@H]2NC(=O)N[C@@H]21`: the result in assay [1], in assay [2], in [3], in assay [4], in assay [5] and in assay [6] was inactive. For the same compound, the result in [7], in assay [8], in assay [9], in assay [10], in assay [11] and in assay [12] was inactive. The result in [13], in assay [14], in assay [16], in [17], in assay [18] and in assay [19] was inactive.

As to `OC1CCCC1`, the result in assay [1], in [2], in assay [3], in [4], in assay [5] and in assay [6] was inactive. Moreover, the outcome in [7], in assay [8], in assay [9], in [10], in assay [11] and in assay [12] was inactive. For the same compound, the compound was classed as inactive in assay [13], in assay [14], in assay [15], in assay [16], in assay [17] and in [18]. The outcome in [19] was inactive.

On to `FC(F)(F)C(=NOCC1OCCO1)c1ccc(Cl)cc1`, for which the outcome in [1], in assay [2], in assay [3], in [4], in assay [5] and in assay [6] was inactive. The compound was called inactive in assay [7], in assay [8], in [9], in assay [10], in [11] and in [12]. Moreover, the compound was classed as inactive in assay [13], in assay [14], in assay [15], in assay [16], in [17] and in [19]. In addition, in assay [18], the AC50 was 100 µM (active).

As for `COCCOCCOCCOCCOC`, the result in [1], in assay [2], in [3], in assay [4], in assay [5] and in assay [6] was inactive. Besides, the outcome in assay [7], in [8], in assay [9], in assay [10], in [11] and in [12] was inactive. Also, the call in [13], in assay [14], in [15], in assay [16] and in assay [18] was inactive.

Turning to `Cc1ccccc1C`, the result in assay [1], in assay [2], in assay [3], in [4], in [5] and in assay [6] was inactive. Besides, the compound was classed as inactive in [7], in [8], in assay [9], in assay [10], in [11] and in assay [12]. In addition, the compound was classed as inactive in assay [13], in assay [15], in assay [16], in assay [17] and in [18].
